Among the data in PubChem BioAssay AID504617 (Sanford-Burnham Center for Chemical Genomics, 2011) are activity change, negative = activation values, retold here.

SMILES strings stand for the structures. This is one part of the list. Unmarked numbers belong to inactive results. Calls of active or inactive are those of the source.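 Rule for the calls: active = mean activity change at or below -40%, meaning activation of 40% or more, at 20 µM; inactive = the rest.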

For the experiment, the target named is Apoptotic protease-activating factor 1 (Homo sapiens) (UniProt O14727). Nature of the experiment: Apaf-1 activators, single-dose retest, confirmation, biochemical, fluorescence, DEVD-Rh110, 20 µM (AID 504617). The conditions noted are these: reconstituted apoptosome caspase-3 activity, at 20 µM, hits give low values.
Sequence of Apoptotic protease-activating factor 1 (Homo sapiens) (O14727 whole entry, looked up): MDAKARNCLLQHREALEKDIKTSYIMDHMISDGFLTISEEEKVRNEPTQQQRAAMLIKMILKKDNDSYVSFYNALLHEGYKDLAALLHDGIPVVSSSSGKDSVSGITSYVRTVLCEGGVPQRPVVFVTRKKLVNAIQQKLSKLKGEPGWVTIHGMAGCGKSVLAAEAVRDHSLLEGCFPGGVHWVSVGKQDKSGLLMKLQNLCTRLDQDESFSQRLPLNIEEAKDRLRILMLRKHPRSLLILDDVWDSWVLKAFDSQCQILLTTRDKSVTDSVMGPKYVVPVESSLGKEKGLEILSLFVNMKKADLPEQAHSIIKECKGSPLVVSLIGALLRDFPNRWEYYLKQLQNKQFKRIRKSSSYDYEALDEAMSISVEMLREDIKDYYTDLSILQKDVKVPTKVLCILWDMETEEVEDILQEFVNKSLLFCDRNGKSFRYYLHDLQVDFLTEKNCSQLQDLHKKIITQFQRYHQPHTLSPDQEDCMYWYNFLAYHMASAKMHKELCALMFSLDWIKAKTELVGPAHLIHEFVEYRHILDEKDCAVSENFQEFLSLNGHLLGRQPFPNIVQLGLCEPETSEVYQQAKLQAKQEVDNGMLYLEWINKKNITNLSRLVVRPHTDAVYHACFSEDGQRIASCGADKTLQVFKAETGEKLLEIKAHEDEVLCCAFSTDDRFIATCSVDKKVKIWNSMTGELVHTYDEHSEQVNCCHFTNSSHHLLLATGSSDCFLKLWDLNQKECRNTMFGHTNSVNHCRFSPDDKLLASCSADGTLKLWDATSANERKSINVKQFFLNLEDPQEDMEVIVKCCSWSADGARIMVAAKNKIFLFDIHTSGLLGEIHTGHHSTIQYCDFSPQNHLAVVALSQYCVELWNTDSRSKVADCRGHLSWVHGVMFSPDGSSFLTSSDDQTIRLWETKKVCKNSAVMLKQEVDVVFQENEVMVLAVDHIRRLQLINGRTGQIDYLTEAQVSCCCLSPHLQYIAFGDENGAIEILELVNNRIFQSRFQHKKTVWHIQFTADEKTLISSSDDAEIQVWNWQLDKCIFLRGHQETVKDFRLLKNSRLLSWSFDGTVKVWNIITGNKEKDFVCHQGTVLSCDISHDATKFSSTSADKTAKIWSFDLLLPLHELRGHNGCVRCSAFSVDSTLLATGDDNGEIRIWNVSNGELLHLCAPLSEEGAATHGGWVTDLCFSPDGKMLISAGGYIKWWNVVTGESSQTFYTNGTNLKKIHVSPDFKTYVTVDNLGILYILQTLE
With `COc1ccc(OCCCC(=O)NCCc2ccccc2)cc1`, the activity change, negative = activation is 4.66%.
The same measure for `C=CC1=C(C(=O)O)N2C(=O)[C@@H](NC(=O)/C(=N/OCC(=O)O)c3csc(N)n3)[C@H]2SC1`: -113% (active); for `O=C(CN1C(=O)C2C3C=CC(C3)C2C1=O)NCCc1ccccc1Cl` (stereo not given): 10.8%.
The value for `O=C(CCc1ccccc1)NNC(=O)c1ccc(Br)cc1` was 5.47%; that for `Cc1nn(CC(=O)Nc2ccc(C#N)cc2)c(C)c1[N+](=O)[O-]` was -10.5%; that for `COc1ccccc1OCC(=O)Nc1c2c(nn1-c1ccc(F)cc1)CS(=O)(=O)C2` was 9.31%.
The same measure for `COc1ccc(S(=O)(=O)N2CCCCC2)cc1NC(=O)c1cc([N+](=O)[O-])ccc1N1CCOCC1`: 13.5%.
For `Brc1ccc(/C=N/N2CCN(C3c4ccccc4-c4ccccc43)CC2)s1`, the activity change, negative = activation was 4.14%.
The value for `COC(=O)C(C)N(C#N)c1nc(C)nc(C)n1` (stereo not given) was 10.4%.
The same measure for `CCCC(=O)Nc1nc2ccc(NC(=O)c3c(F)c(F)c(OC)c(F)c3F)cc2s1`: 9.11%; for `O=C(Nc1ccccc1F)c1ccccc1-c1ccccc1`: 4.47%; for `COC(CNC(=O)Cn1ncc2ccsc2c1=O)OC`: 10.8%.
The same measure for `O=c1[nH]cnc2c1c(-c1ccccc1)cn2-c1ccc(F)cc1`: 10.9%; for `C=CC1=C(C(=O)O)N2C(=O)[C@@H](NC(=O)/C(=N\OCC(=O)O)c3csc(N)n3)[C@H]2SC1`: -114% (active); for `O=[N+]([O-])c1ccc2nc(-c3ccccn3)[nH]c2c1`: 9.21%.
